# According to ChEMBL document CHEMBL1201862, “PubChem BioAssay data set” (2004):
# Among all 400,000 compounds or so, about 2,100 (0.53%) were called active. Inconclusive results (about 14%) are left out. The rule behind the calls is not given here. This excerpt belongs to a sample that is enriched for actives.
# Biological target: Ataxin-2 (Homo sapiens) (UniProt Q99700)
# Test: qHTS for Inhibitors of ATXN expression.
# Format: functional
# Sequence of Ataxin-2 (Homo sapiens) (Q99700 whole entry): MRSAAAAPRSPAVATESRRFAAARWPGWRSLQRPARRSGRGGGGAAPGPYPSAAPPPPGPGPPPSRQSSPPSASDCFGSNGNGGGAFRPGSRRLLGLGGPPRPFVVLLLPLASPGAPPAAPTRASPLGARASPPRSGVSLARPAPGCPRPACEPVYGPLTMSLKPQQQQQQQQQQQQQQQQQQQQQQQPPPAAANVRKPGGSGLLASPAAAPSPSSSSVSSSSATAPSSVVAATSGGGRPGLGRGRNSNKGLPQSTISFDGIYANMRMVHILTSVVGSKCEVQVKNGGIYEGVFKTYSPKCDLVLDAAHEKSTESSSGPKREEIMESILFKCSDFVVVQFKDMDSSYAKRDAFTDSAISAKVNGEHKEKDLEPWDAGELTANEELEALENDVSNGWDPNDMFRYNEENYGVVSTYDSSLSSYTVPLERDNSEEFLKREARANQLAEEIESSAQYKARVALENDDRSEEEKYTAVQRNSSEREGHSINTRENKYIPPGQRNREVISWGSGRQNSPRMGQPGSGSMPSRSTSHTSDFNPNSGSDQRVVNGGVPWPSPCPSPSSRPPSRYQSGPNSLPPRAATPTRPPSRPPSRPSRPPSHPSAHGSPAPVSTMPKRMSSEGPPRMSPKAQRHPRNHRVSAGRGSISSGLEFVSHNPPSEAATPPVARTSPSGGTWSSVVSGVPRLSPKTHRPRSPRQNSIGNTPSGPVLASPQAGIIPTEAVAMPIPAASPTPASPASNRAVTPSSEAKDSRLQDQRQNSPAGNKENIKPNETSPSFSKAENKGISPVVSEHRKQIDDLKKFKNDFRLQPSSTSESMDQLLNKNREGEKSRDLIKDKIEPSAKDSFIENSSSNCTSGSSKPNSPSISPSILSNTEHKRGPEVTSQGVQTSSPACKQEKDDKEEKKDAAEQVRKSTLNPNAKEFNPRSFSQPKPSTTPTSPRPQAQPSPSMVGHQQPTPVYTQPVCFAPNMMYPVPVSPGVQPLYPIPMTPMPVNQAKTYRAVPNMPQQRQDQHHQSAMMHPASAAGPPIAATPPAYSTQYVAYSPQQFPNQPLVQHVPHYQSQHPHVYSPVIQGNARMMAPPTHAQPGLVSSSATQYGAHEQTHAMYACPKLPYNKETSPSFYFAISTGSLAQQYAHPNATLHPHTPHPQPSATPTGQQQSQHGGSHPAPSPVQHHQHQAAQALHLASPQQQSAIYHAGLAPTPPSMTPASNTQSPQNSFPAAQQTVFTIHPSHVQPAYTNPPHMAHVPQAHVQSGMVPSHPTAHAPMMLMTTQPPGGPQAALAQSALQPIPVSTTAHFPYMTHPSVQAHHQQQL
row,Structure (SMILES),Potency
1,COc1ccc(-c2cc(C(=O)Nc3ccc(C(N)=O)cc3)c3ccccc3n2)cc1OC,inactive
2,CC(C)c1ccc(C(=O)N2CCN(c3cnn(C)c(=O)c3Cl)CC2)cc1,inactive
3,COc1cccc(CNC(=O)Cc2csc(Nc3nc(S)nc4ccccc34)n2)c1,inactive
4,Cc1ccc(C(=O)Sc2cccccc2=O)cc1,2.51 µM (active)
5,O=c1oc2c(CN3CCOCC3)c(O)ccc2cc1-c1ccccc1,inactive
6,CC(C)Cn1c([N+](=O)[O-])nc2c1c(=O)[nH]c(=O)n2C,29.9 µM (active)
7,CCOc1ccccc1NC(=O)c1cc(SC)ccc1Cl,inactive
8,C=CC[C@@H](CC(=O)N(CCO)Cc1ccccc1)C(=O)N[C@H](COC(=O)[C@@H](CC=C)Cc1ccc(F)cc1)Cc1ccccc1,28.2 µM (active)
9,CCOc1ccc2nc(NCCCNC(=O)c3cc(OC)c(OC)c(OC)c3)c(C#N)cc2c1,inactive
10,CSCCC(NC(=O)COc1ccccc1)C(=O)NCCOc1ccccc1 (stereo not drawn),inactive
11,O=C1c2ccccc2C(Nc2ccc(Cl)cn2)N1c1cccnc1 (stereo not drawn),inactive
12,CCC(=O)Nc1c(C#N)c2nc3ccccc3nc2n1-c1ccc(C)cc1,inactive
13,COc1c(C)cc(S(=O)(=O)N2CCOCC2)c(C)c1C,inactive
14,COC(=O)c1cc(CN2CCN(c3ccccc3)CC2)ccc1O,inactive
15,CCc1ccc(N(C(=O)c2snc(C(N)=O)c2N)C(C(=O)NC2CCCC2)c2ccncc2)cc1 (stereo not drawn),inactive
16,C/C(=N\NC(=O)c1nc2ccccn2c1C)c1ccco1,inactive
17,Brc1ccc(N/N=C(/N=Nc2nn[nH]n2)c2ccccc2)cc1,35.5 µM (active)
18,NC(S)=NN=C1c2cc(OCCN3CCOCC3)ccc2-c2ccc(OCCN3CCOCC3)cc21,7.94 µM (active)
19,C=CC[C@@H](CC(=O)N(CCO)Cc1ccccc1)C(=O)N[C@@H](COC(=O)[C@H](CC=C)CC(=O)OC(C)(C)C)Cc1c[nH]c2ccccc12,22.4 µM (active)
20,CCC(=O)Nc1ccc(NC(=O)CSc2nnnn2Cc2ccccc2)cc1C,inactive
21,Cn1c2ccccc2n2c(=O)cc(-c3ccccc3)c(C#N)c12,inactive
22,Cc1cccc(N=Nc2c(O)[nH]c3ccc(F)cc23)c1,inactive
23,Cc1ccc(C(=O)COC(=O)CCC(=O)NC2CCCCC2)cc1[N+](=O)[O-],inactive
24,Cc1ccc(S(=O)(=O)N(C)c2ccc(OC(=O)c3cccs3)cc2)cc1C,inactive
25,Cc1c(Br)c(=O)oc2c(Br)c(O)c(O)cc12,inactive
26,CC(=O)Nc1sc(C)c(C)c1C(=O)OCC(=O)NCc1ccc(Cl)cc1,inactive

row,Structure (SMILES),Potency
1,COc1ccc(NC(=O)CSc2nnc(C)n2C2CC2)cc1S(=O)(=O)N1CCOCC1,inactive
2,COc1cccc(-c2cc(C(F)(F)F)c(C#N)c(O)n2)c1,inactive
3,CCC1CCCCN1Cc1nc2c(c(=O)n(C)c(=O)n2C)n1CCCc1ccccc1 (stereo not drawn),inactive
4,Cc1cc(/C=C2\C(=N)N3N=C(S(C)(=O)=O)SC3=NC2=O)c(C)n1Cc1ccccc1,inactive
5,Cc1ccc(-c2nn3c(C)nnc3s2)cc1NC(=O)c1ccc(-c2ccc(Cl)cc2Cl)o1,8.91 µM (active)
6,O=C(c1nnsc1S(=O)(=O)c1ccc(Cl)cc1)N1CCOCC1,26.7 µM (active)
7,COc1ccc(S(=O)(=O)N2CCCC(C(=O)NCCCn3ccnc3)C2)cc1OC (stereo not drawn),inactive
8,COC(=O)Cc1c(C)c2cc3c(c(C)c2oc1=O)OCN(CCc1ccc(OC)cc1)C3,inactive
9,Cc1ccccc1NC(=O)COc1ccc(Br)cc1C,inactive
10,CC(=O)CCC(=O)OCC(=O)c1ccc(C(F)(F)F)cc1,inactive
11,COc1cccc(C2C3=C(O)CC(C)(C)CC3=NC(C)=C2C(=O)Nc2nc3ccccc3s2)c1OC (stereo not drawn),inactive
12,O/N=C1\CCCc2ccc3ccccc3c21,inactive
13,CCOc1ccc(CN(C)C(=O)CCl)cc1,12.6 µM (active)
14,O=S(=O)(NNc1ncc(C(F)(F)F)cc1Cl)c1ccc(F)cc1F,inactive
15,CCc1ccc(NC(=O)N(Cc2cn(CC)c3ccccc23)C2CCCCC2)cc1,35.5 µM (active)
16,CCn1nc(NC(=O)c2cccs2)c2cc3ccccc3nc21,inactive
17,CN(Cc1ccccc1)S(=O)(=O)c1ccc(OCC(=O)N2CCC(C(N)=O)CC2)cc1,inactive
18,COc1ccccc1/C=C1\SC(=S)N(CCC(=O)NC2=NCCS2)C1=O,inactive
19,CN(C)CCOC1(Cc2ccc(F)cc2)CCC(C(C)(C)C)CC1 (stereo not drawn),21.2 µM (active)
20,CCCNC(=O)c1c(N)n(-c2cccc(OC)c2)c2nc3ccccc3nc12,inactive
21,CN1C(=O)c2cccc3c(Br)ccc(c23)C1=O,inactive
22,O=C(O)CCNc1nc(-c2ccccc2)c2cc(Br)ccc2n1,inactive
23,Cn1c(=O)nc2n(Cc3ccccc3)c3ccccc3cc-2c1=O,inactive
24,O=C(Nc1ccc(Cl)cc1)/C(=C/c1cccc(O)c1)c1nc2ccccc2s1,12.6 µM (active)
25,COc1ccc(/C=C/C(=O)NCC(=O)N/N=C/c2cccnc2)cc1,inactive
26,O=[N+]([O-])c1ccc(NN=Cc2ccccc2O)nc1,20 µM (active)

row,Structure (SMILES),Potency
1,COc1cc(O)ccc1-c1nc2cc(C)ccn2c1Nc1ccccc1C,35.5 µM (active)
2,Clc1cccc2c1CCN(Cc1nc(-c3cnccn3)no1)C2,inactive
3,O=C1C=CC(=O)N1c1ccc(OC(F)F)cc1,39.8 µM (active)
4,CCCc1cnc(Nc2nc(C(N)Cc3ccc(C(F)(F)F)cc3)cs2)nc1 (stereo not drawn),22.4 µM (active)
5,N#C/C(=C(/O)CCCl)c1ccccn1,inactive
6,COc1ccc(/C=C/C(=O)Nc2cccnc2)cc1OC,inactive
7,NNc1nc2cccnc2n(CCNc2ncc(C(F)(F)F)cc2Cl)c1=O,inactive
8,Cc1cc(O)cc2c(=O)c3ccccc3sc12,inactive
9,CCn1ccnc1CN1CCc2c([nH]c3ccccc23)C1CC(C)C (stereo not drawn),inactive
10,O=C(O)c1ccc(-c2ccc(/C=C3\NC(=O)N(Cc4ccc(Cl)cc4)C3=O)o2)cc1Cl,inactive
11,Cc1ccc(CNC(=O)c2ccc3c(O)c(O)c(-c4ccc(C)cc4)nc3c2)cc1,inactive
12,CCCCC(CC)CN1C(=O)/C(=C/c2c[nH]nc2-c2ccccc2)SC1=S (stereo not drawn),22.4 µM (active)
13,COC(=O)[C@H](Cc1ccccc1)NC(=O)NCc1ccccc1,inactive
14,O=C(NC(c1ccccc1)c1ccsc1)C1CCN(CCOc2ccc(Cl)cc2Cl)CC1 (stereo not drawn),39.8 µM (active)
15,CC(C)(C)c1ccc(C(=O)Nc2cccc3c(=O)[nH][nH]c(=O)c23)cc1,inactive
16,CCCc1c(C(=O)N/N=C/c2c[nH]c3ccccc23)nnn1-c1nonc1N,inactive
17,COc1ccc(NC(=O)CC2Sc3ncnn3C2=O)cc1 (stereo not drawn),39.8 µM (active)
18,Cc1nc(CS(=O)(=O)c2ccccn2)sc1C(=O)NNC(=O)c1ccccc1,inactive
19,CCNc1ccc2c(Cl)cc(=O)oc2c1,inactive
20,O=C(O)c1cccc(N2C(=O)c3cc4cccc(Br)c4cc3C2=O)c1,inactive
21,OCCCc1nc2n(n1)C(c1ccccc1Cl)C=C(c1cccs1)N2 (stereo not drawn),inactive
22,CC(OC(=O)c1ccc([N+](=O)[O-])s1)C(=O)NC1CCCCC1C (stereo not drawn),inactive
23,c1ccc(-c2cn3c(n2)CCc2ccc4cccnc4c2-3)cc1,39.8 µM (active)
24,O=C(c1ccc(F)cc1)C(CN1CCOCC1)c1ccccc1 (stereo not drawn),25.1 µM (active)
25,Cc1ccc2nc(N3CCN(C)CC3)c(C=O)c(=O)n2c1,inactive
26,Cc1ccc(SC2=C(Sc3ccc(C)cc3)C(=O)c3ccccc3C2=O)cc1,inactive

row,Structure (SMILES),Potency
1,COc1ccc(C2C=C(c3ccc(C)c(C)c3)Nc3ncnn32)c(OC)c1OC (stereo not drawn),inactive
2,O=C(Cn1[nH]c(=O)c2ccccc2c1=O)OCC(=O)c1ccc(F)c(F)c1,inactive
3,CCOc1ccc(C(=O)CCN2CCOCC2)cc1,39.8 µM (active)
4,COc1ccc(C(=O)NCCNc2nc3ccc(C)cc3cc2C#N)cc1OC,inactive
5,Cc1ccc(Cn2c(C(=O)O)c(CNCc3ccc(OC(C)C)cc3)c3ccc(C)cc32)cc1,35.5 µM (active)
6,CCCOc1ccc(-c2c(=O)n(OCC(=O)OCC)c3ccccc3[n+]2[O-])cc1,inactive
7,C=CCNC(S)=Nc1ccc(Br)cc1F,inactive
8,COc1cccc(-n2cnnc2S)c1,inactive
9,Cc1csc(N/N=C/c2ccccn2)n1,28.2 µM (active)
10,NS(=O)(=O)c1ccc(N2N=C(c3ccc(Br)cc3)CC2c2ccc(F)cc2)cc1 (stereo not drawn),inactive
11,CC(C)(C)OC(=O)NCc1ccc(NC(=O)c2[nH]cnc2C(=O)N[C@@H](Cc2ccccc2)C(=O)OCc2ccccc2)cc1,35.5 µM (active)
12,C=CCC[C@@H](Cc1ccc(F)cc1)C(=O)OC[C@@H]1CCCN1C(=O)[C@H](CC=C)CC(=O)N[C@H](CO)Cc1ccccc1,35.5 µM (active)
13,CCN1/C(=C/c2ccc3cc(C)ccc3[n+]2CC)Sc2cc(C)ccc21,10.6 µM (active)
14,COCC(C)n1c(SCc2ccc(C(=O)OC)cc2)nc2ccccc2c1=O (stereo not drawn),inactive
15,O=C(NC(CC(=O)N1CCN(c2ccccc2)CC1)c1ccccc1)c1ccccc1 (stereo not drawn),inactive
16,O=C1OCCN1C(=O)[C@H]1[C@H](c2ccccc2)C(c2ccccc2)=NN1c1ccc(Br)cc1,inactive
17,CCOc1ccc(C2=CC(c3ccccc3)n3ncnc3N2)cc1 (stereo not drawn),inactive
18,O=C(CCl)N(c1ccccc1)C1CCS(=O)(=O)C1 (stereo not drawn),17.8 µM (active)
19,O=C(CCl)NN1C(=O)NC(c2ccccc2)(c2ccccc2)C1=O,26.7 µM (active)
20,CCCCc1cc(=O)oc2c(CN(C)C)c(O)ccc12,inactive
21,Cc1ccc(S(=O)(=O)C(C#N)c2nc3ccccc3nc2N2CC(C)OC(C)C2)cc1C (stereo not drawn),inactive
22,N=c1c(C(=O)NCC2CCCO2)cc2c(=O)n3ccccc3nc2n1Cc1ccccc1Cl (stereo not drawn),inactive
23,O=C1CSC(=S)N1N=Cc1cccc(OCc2ccccc2)c1,inactive
24,N=c1c(C(=O)NCC2CCCO2)cc2c(=O)n3ccccc3nc2n1Cc1ccc(F)cc1 (stereo not drawn),inactive
25,COC(=O)C1=C(C)N(Cc2ccccc2)C(NCc2ccccc2)=N[C@H]1c1cccc(F)c1,31.6 µM (active)
